This is a sample that favours compounds with a hit; in the whole collection about 2.2% have one here.
NOD2 RIPK2 PPI: inhibitors of human NOD2-RIPK2 interaction; 0.38% of 360,000 active; AID 624267; O43353; CHO BLA complementation NOD2-RIPK2, CCF4 ratio; inhibition, % at 4.98 µM; in the data active means inhibition above about 21%;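 further: 0% = vehicle only and 100% = reference blocker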
TLR4-MyD88 BLA: inhibitors of human TLR4-MyD88 binding | 0.18% of 200,000 active | inhibition, % at 8.4 µM | O00206+Q99836 | AID 861 | HeLa CL3-4 TLR4/MyD88 BLA complementation, FRET ratio; in the data active means inhibition above about 25%;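 further: 0% = vehicle and 100% = reference inhibitor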
GRK2 aptamer HTS: blocks RNA aptamer binding to human GRK2. P25098. bead flow cytometry, FAM-aptamer displacement from GRK2. inhibition of aptamer binding, % at 10 µM. 0.59% of 330,000 active;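 active means inhibition of aptamer binding above 40%, roughly 3 SD of noise, on plates passing a quality check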;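 further: median bead fluorescence of bound FAM aptamer so fluorescent compounds give negative values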
TLR9-MyD88 inh: blocks human TLR9 binding to MyD88 | Q9NR96+Q99836 | CHO BLA complementation TLR9-MyD88, CCF4 FRET ratio | inhibition, % at 4.98 µM | 0.21% of 340,000 active;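 active means inhibition above the mean over all tested compounds plus 3 SD, cut at about 21% in these data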;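 further: 0% = DMSO only wells and 100% = clavulanate BLA inhibitor control wells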
Target sequence (Q99836 whole entry, looked up): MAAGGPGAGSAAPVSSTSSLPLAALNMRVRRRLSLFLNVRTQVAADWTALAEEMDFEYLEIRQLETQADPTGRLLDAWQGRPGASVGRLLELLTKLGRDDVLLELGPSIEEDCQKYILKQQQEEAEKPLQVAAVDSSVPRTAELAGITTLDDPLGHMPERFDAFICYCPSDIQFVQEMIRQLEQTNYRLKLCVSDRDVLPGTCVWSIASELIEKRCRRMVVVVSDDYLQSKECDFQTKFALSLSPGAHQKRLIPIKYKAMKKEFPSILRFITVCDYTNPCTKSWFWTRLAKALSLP
Target sequence (Q9NR96 whole entry, looked up): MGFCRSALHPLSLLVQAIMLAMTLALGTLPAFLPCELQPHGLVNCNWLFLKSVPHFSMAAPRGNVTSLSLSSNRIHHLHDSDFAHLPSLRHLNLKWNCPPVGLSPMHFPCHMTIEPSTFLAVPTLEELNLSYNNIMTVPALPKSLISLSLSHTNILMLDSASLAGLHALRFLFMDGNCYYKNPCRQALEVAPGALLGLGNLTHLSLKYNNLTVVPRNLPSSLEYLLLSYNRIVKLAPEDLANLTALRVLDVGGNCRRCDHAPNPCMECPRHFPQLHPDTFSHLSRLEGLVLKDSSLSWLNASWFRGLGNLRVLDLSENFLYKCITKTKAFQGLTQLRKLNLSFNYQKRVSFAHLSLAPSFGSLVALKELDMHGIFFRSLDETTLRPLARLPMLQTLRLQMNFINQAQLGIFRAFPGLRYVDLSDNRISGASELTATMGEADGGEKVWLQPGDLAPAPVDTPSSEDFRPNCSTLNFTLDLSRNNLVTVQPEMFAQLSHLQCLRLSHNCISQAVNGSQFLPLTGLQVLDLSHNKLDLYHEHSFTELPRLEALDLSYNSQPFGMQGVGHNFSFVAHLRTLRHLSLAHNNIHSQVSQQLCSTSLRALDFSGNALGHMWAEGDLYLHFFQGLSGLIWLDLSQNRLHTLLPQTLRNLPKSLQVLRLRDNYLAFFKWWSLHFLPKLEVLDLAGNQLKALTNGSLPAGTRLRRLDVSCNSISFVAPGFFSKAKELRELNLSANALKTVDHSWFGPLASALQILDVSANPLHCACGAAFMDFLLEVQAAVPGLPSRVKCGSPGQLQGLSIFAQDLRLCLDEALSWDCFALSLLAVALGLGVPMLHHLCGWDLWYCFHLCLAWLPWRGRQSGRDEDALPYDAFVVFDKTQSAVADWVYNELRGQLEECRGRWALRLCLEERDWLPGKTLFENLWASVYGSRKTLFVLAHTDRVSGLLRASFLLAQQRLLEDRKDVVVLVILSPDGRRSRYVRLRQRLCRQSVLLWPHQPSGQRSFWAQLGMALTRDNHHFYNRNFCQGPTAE
ANO1 activ: mouse TMEM16A channel activation, primary screen; B-score at 10 µM; HEK293 TMEM16A/YFP-H148Q/I152L, iodide quench fluorescence; hits give low values; Q8BHY3; AID 623877; 0.3% of 340,000 active;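 active means fluorescence-ratio B-score plate-corrected deviation score at least 3 library SD below zero, with starting fluorescence score within 5 deviations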;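 further: channel opened by trigger with iodide after compound preincubation; score built on the fluorescence ratio of max minus min over baseline; more negative score means more quench and so TMEM16A activation or potentiation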
ANO1 block: mouse TMEM16A channel inhibition, primary screen. Q8BHY3. HEK293 TMEM16A/YFP iodide influx fluorescence, ionomycin. normalized B-score (activity score, 25-100; higher = stronger inhibition) at 10 µM. 1.2% of 310,000 active. AID 588511;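 active means ratio plate-corrected score three or more library SD toward inhibition, starting fluorescence score within five deviations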;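 further: score derived from kinetic fluorescence span divided by baseline fluorescence per well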
TLR9-MyD88 conf: confirmation of human TLR9-MyD88 binding inhibitors; CHO TLR9/MyD88 BLA complementation, CCF4 FRET ratio; AID 540250; inhibition, % at 4.98 µM; shares compounds with TLR9-MyD88 inh; 51% of 680 active;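 active means mean inhibition across three repeats above about 21% taken from the earlier screen, limit read from the data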;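 further: blue over green emission ratio reports constitutive TLR9 MyD88 association via BLA complementation; 0% = DMSO vehicle wells and 100% = clavulanate BLA inhibitor wells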
BLA counter-1: counter-screen for TLR9-MyD88 inhibitors: non-selective beta-lactamase inhibitors | CHO-BLA cells, CCF4 FRET ratio, BLA reporter | shares compounds with TLR9-MyD88 inh | AID 540251 | 7% of 680 active | inhibition, % at 4.98 µM;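 active means mean inhibition above a 50% cutoff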;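 further: counterscreen of TLR9-MyD88 hits on CMV-driven BLA in CHO-K1 cells; 0% = DMSO alone and 100% = clavulanate blocking BLA; higher means less blue over green ratio so more BLA blockade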
TLR9 CHO tox: counter-screen for TLR9-MyD88 inhibitors: cytotoxicity in CHO cells. inhibition, % at 4.98 µM. luminescence. shares compounds with TLR9-MyD88 inh. AID 588336. 39% of 680 active; in the data active means inhibition above about 11%
NOD2 RIPK2 conf: NOD2-RIPK2 interaction inhibition confirmed | CHO cells, NOD2-RIPK2 BLA complementation, CCF4 FRET | 70% of 1,200 active | inhibition, % at 4.98 µM | shares compounds with NOD2 RIPK2 PPI;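 active means mean inhibition across replicates above a set limit taken from the earlier primary screen, cut at about 21% in these data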;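 further: 0% = DMSO-only wells and the high end = clavulanate BLA-blocked wells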
BLA counter-2: counter-screen for NOD2-RIPK2 interaction inhibitors: BLA reporter; shares compounds with NOD2 RIPK2 PPI; CHO BLA reporter, CCF4 FRET ratio, counterscreen; inhibition, % at 4.98 µM; 57% of 1,200 active;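 active means mean inhibition above the low-control mean inhibition plus three low-control SD, cut at about 11% in these data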;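 further: 0% = DMSO only wells and 100% = clavulanate high control wells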
Starred values were filed as active, the others as inactive; i = inactive; · = no result given.

SMILES	NOD2 RIPK2 PPI	TLR4-MyD88 BLA	GRK2 aptamer HTS	TLR9-MyD88 inh	ANO1 activ	ANO1 block	TLR9-MyD88 conf	BLA counter-1	TLR9 CHO tox	NOD2 RIPK2 conf	BLA counter-2
Cn1c(=O)c([N+](=O)[O-])c(Cl)c2ccccc21	85.7*	8.9	·	47.1*	i	·	61.8*	6.7	96.7*	92.9*	27.0*
CCC(=O)NC1=C(NC(C)c2ccccc2)C(=O)c2ccccc2C1=O (centres undefined)	-7.1	2.5	0.0	-2.5	i	i	·	·	·	·	·
COc1ccccc1N1C(=O)C2C(C(=O)c3ccccc3)=NN(c3ccccc3)C2C1=O (centres undefined)	52.1*	·	3.0	46.6*	i	i	25.6*	24.6	2.1	58.8*	64.1*
O=C(Nc1cccc2c1C(=O)NC2=O)c1ccc(S(=O)(=O)N2CCCC2)cc1	21.9*	22.2	6.0	37.8*	i	i	9.5	12.9	3.5	34.4*	43.4*
COc1ccc(/C=C/CN2CCC(C(=O)NC(c3ccc(F)cc3)c3ccc4ccccc4n3)CC2)cc1 (centres undefined)	-2.4	·	·	·	·	·	·	·	·	·	·
O=C(/C=N/O)Nc1ccc2sc3ccccc3c2c1	21.2*	·	1.0	34.1*	i	i	8.0	6.0	3.0	20.3	14.7*
CC(=NNC(=S)N1CCN(c2ccccn2)CC1)c1nccs1	23.5*	·	·	37.1*	i	·	28.0*	17.9	97.2*	41.9*	18.0*
COc1ccccc1NC(=O)C1CCCN(S(=O)(=O)c2ccccc2)C1 (centres undefined)	-1.7	·	10.0	3.0	i	i	·	·	·	·	·
O=C(/C=C/c1cn(CC(O)CN2CCCCC2)c2ccccc12)c1cccs1 (centres undefined)	28.3*	21.6	0.0	25.0*	i	i	22.1*	20.3	4.5	50.8*	50.2*
CCC(=O)OCCNc1cc(Sc2nc3ccccc3s2)c2nonc2c1[N+](=O)[O-]	48.5*	10.2	1.0	39.1*	i	i	60.5*	13.5	98.1*	75.1*	14.4*
COc1ccc(CC2=CC(=O)c3ccccc3C2=O)cc1	63.2*	·	1.0	23.5*	i	i	7.6	-7.7	83.7*	48.1*	-9.1
COc1cc(C(=O)NCCCN(C)C)ccc1OCC(=O)Nc1cccc(C(F)(F)F)c1	-11.6	-4.9	0.0	·	i	i	·	·	·	·	·
c1cc(SC2CCCCC2)cc(-c2nc3cnccn3c2NC2CCCCC2)c1	33.5*	·	0.0	33.1*	i	·	33.3*	34.8	-2.3	51.6*	65.8*
COc1ccc(/C=C/c2nc3cc(-c4ccccc4)ccc3o2)cc1O	23.0*	-6.0	1.0	21.5*	i	i	5.1	8.9	11.3*	20.4	27.2*
COc1ccc(OC)c2c1C(=O)C(Cl)=C(Cl)C2=O	85.7*	·	3.0	45.6*	i	i	69.9*	23.7	97.4*	87.6*	33.6*
CC[C@]12c3[nH]c4cc(-c5ccco5)ccc4c3CCN1C(=O)[C@@H](CC(=O)NCCc1ccccn1)C[C@@H]2C(=O)N1CCN(C(=O)C2CC2)CC1	-8.0	·	0.0	7.5	·	·	-2.9	-2.8	0.9	·	·
CC(=O)Oc1cccc(N2C(=O)c3cccc4c([N+](=O)[O-])ccc(c34)C2=O)c1	45.1*	·	4.0	42.3*	i	i	47.2*	41.8	94.3*	63.1*	67.0*
COc1ccc(CN(CC(=O)NCc2ccco2)C(=O)CNS(=O)(=O)c2ccc(C)cc2)cc1	-3.0	·	0.0	-8.6	i	i	·	·	·	·	·
COc1ccc(C2=NN(C(=O)c3ccco3)C(c3ccco3)C2)cc1OC (centres undefined)	-2.6	·	0.0	5.8	i	i	·	·	·	·	·
OC(COc1ccccc1)CN1CCCCC1 (centres undefined)	-11.7	·	·	-6.9	i	·	·	·	·	·	·
O=C(CCCCCCCC(=O)N1CCCC1)N1CCCC1	-9.4	·	·	-10.7	i	·	·	·	·	·	·
CCCNc1ncnc2nc[nH]c12	-17.2	-4.1	3.0	-7.0	i	i	·	·	·	·	·
Cn1c(COc2ccccc2O)[n+](C)c2ccccc21	-14.7	·	1.0	-16.1	i	i	·	·	·	·	·
CCCC(=O)OCCNc1cc(Sc2nccn2C)c2nonc2c1[N+](=O)[O-]	70.5*	23.8	0.0	53.2*	i	i	71.2*	16.2	97.2*	91.7*	46.7*
COC(=O)C1=COC(OC2OC(CO)C(O)C(O)C2O)C2C(C)CC(=O)C12 (centres undefined)	-20.8	·	·	·	·	·	·	·	·	·	·
SMILES	NOD2 RIPK2 PPI	TLR4-MyD88 BLA	GRK2 aptamer HTS	TLR9-MyD88 inh	ANO1 activ	ANO1 block	TLR9-MyD88 conf	BLA counter-1	TLR9 CHO tox	NOD2 RIPK2 conf	BLA counter-2
CN(C)c1cccc2c(S(=O)(=O)NC(=O)[C@H]3O[C@@H](n4cnc5c(N)ncnc54)[C@H](O)[C@@H]3O)cccc12	-5.0	·	·	·	·	·	·	·	·	·	·
CN(C)c1ccc(/C=C/c2nc3ccccc3c(=O)n2CCO)cc1	34.7*	·	1.0	44.7*	i	i	2.6	5.1	5.7	20.2	27.8*
COc1ccc2oc(=O)c(-c3csc(Nc4cccc(O)c4)n3)cc2c1	30.6*	14.7	1.0	35.8*	i	i	18.8	18.1	-3.5	27.9*	46.7*
C1=C(c2ccccc2)Nc2ncnn2C1c1ccccc1 (centres undefined)	35.4*	·	0.0	25.2*	i	i	10.7	11.6	0.9	0.9	5.4
CCC1(C)Cc2sc3c(=O)[nH]c(=S)[nH]c3c2CO1 (centres undefined)	3.0	17.2	2.0	0.0	i	i	·	·	·	·	·
NC(=O)/C(=N\OC(=O)c1ccco1)c1nc(-c2ccc(Br)cc2)cs1	21.4*	18.7	2.0	36.5*	i	i	20.0	19.6	7.7	43.3*	21.7*
COCCOC(=O)c1c(NC(=O)CN(C)c2ccccc2)sc(C(N)=O)c1C	-2.8	-2.4	4.0	-5.4	i	i	·	·	·	·	·
Fc1ccc(Br)cc1C1C=C(c2ccc(Br)cc2)Nc2ncnn21 (centres undefined)	43.4*	0.8	0.0	20.9*	i	i	7.2	9.7	3.2	1.4	2.4
CC(C)(C)c1nnc(NS(=O)(=O)c2cc(Cl)ccc2Cl)s1	-8.8	·	0.0	10.2	i	i	·	·	·	·	·
CCc1ccc(Nc2n[n+](-c3ccccc3)c(-c3c(Cl)cccc3Cl)s2)cc1	68.2*	·	0.0	79.8*	-8.08*	100*	43.4*	44.5	28.7*	75.0*	62.6*

From PubChem
